Data from PubChem BioAssay AID1159580 (chemical genetic matrix, 2015).
Where “and” joins values, the source holds several entries; their conditions need not be identical. Identical values can stand only once. Among all 5,500 compounds or so, about 2,000 (36%) were called active. About 18% were inconclusive and are not listed. Rule as the data show it: active = normalized growth mostly below about 0.91 (no sharp cut-off); inconclusive = no clear call, values can overlap the other calls; inactive = mostly above about 0.92. The list shows a part of the results.

Assay: chemical genetic growth profiling, strain panel (AID 1159580);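 also: tested at 20 µM; growth read once vehicle control cultures reached saturation at 30 °C; 1 = growth at the plate median or of vehicle wells; lower values mean less growth of the strain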
Conditions: S. cerevisiae deletion strains, growth OD

Measured: normalized growth

CC(=O)OCC[C@H](C)CCC=C(C)C
inactive: locus YAL013W, strain DEP1, hits give low values 1 | locus YAL021C, strain ccr4, hits give low values 0.993 | locus YAL026C, strain drs2, hits give low values 0.993 | locus YAL030W, strain snc1, hits give low values 0.989 | locus YBL061C, strain skt5, hits give low values 0.992 | locus YBR009C, strain hhf1, hits give low values 1.06 | locus YBR021W, strain FUR4, hits give low values 0.991 | locus YBR023C, strain chs3, hits give low values 0.995 | locus YBR171W, strain sec66, hits give low values 0.983 | locus YBR229C, strain ROT2, hits give low values 1.01 | locus YBR231C, strain swc5, hits give low values 0.986 | locus YBR279W, strain paf1, hits give low values 0.997 | locus YCL011C, strain gbp2, hits give low values 1.01 | locus YCL016C, strain dcc1, hits give low values 0.994 | locus YCL029C, strain bik1, hits give low values 1.03 | locus YCL061C, strain MRC1, hits give low values 1 | locus YCL069W, strain vba3, hits give low values 0.989 | locus YCR088W, strain abp1, hits give low values 0.989 | locus YDL005C, strain med2, hits give low values 0.978 | locus YDL035C, strain GPR1, hits give low values 1.02 | locus YDL040C, strain nat1, hits give low values 0.993 | locus YDL074C, strain BRE1, hits give low values 1.05 | locus YDL101C, strain DUN1, hits give low values 1.01 | locus YDL185W, strain tfp1, hits give low values 1.02 | locus YDL192W, strain arf1, hits give low values 1.04 | locus YDR001C, strain nth1, hits give low values 0.998 | locus YDR069C, strain doa4, hits give low values 0.991 | locus YDR101C, strain arx1, hits give low values 1.03 | locus YDR137W, strain rgp1, hits give low values 0.974 | locus YDR150W, strain NUM1, hits give low values 1.01 | locus YDR159W, strain sac3, hits give low values 1.02 | locus YDR162C, strain NBP2, hits give low values 1.01 | locus YDR195W, strain ref2 0.949 | locus YDR297W, strain sur2, hits give low values 1.01 | locus YDR318W, strain mcm21, hits give low values 1.02 | locus YDR334W, strain swr1, hits give low values 0.998 | locus YDR335W, strain msn5, hits give low values 0.992 | locus YDR388W, hits give low values 1.02 | locus YDR392W, strain spt3, hits give low values 0.966 | locus YDR502C, strain sam2, hits give low values 1.01 | locus YEL003W, strain gim4, hits give low values 1 | locus YEL037C, strain rad23, hits give low values 0.995 | locus YEL061C, strain CIN8 (second series), hits give low values 1.03 | locus YEL061C, strain CIN8, hits give low values 1.01 | locus YER015W, strain faa2, hits give low values 0.993 | locus YER016W, strain bim1, hits give low values 0.962 | locus YER110C, hits give low values 1.03 | locus YER111C, strain swi4, hits give low values 0.992 | locus YER155C, strain BEM2 (second series), hits give low values 0.973 | locus YER155C, strain BEM2, hits give low values 0.988 | locus YER167W, strain BCK2, hits give low values 1.01 | locus YFR010W, strain ubp6, hits give low values 1.01 | locus YGL078C, strain dbp3, hits give low values 1.01 | locus YGL086W, strain mad1, hits give low values 1.01 | locus YGL167C, strain pmr1, hits give low values 0.99 | locus YGL173C, strain kem1, hits give low values 0.986 | locus YGL227W, strain vid30, hits give low values 0.987 | locus YGL240W, strain doc1, hits give low values 0.978 | locus YGL248W, strain PDE1, hits give low values 1.02 | locus YGL253W, strain hxk2, hits give low values 0.997 | locus YGR135W, strain pre9, hits give low values 1.06 | locus YGR252W, strain gcn5, hits give low values 1.06 | locus YHR013C, strain ard1, hits give low values 0.967 | locus YHR027C, strain rpn1, hits give low values 0.99 | locus YHR030C, strain SLT2, hits give low values 1 and 1.01 | locus YHR079C, strain IRE1 (second series), hits give low values 1.02 | locus YHR079C, strain IRE1, hits give low values 1.01 | locus YHR094C, strain hxt1, hits give low values 1.02 | locus YHR129C, strain ARP1, hits give low values 0.999 | locus YHR142W, strain chs7, hits give low values 0.988 | locus YHR200W, strain rpn10, hits give low values 1.03 | locus YIL066C, strain RNR3, hits give low values 1.01 | locus YIL073C, strain SPO22, hits give low values 1.1 | locus YIL125W, strain kgd1, hits give low values 1.01 | locus YIR030C, strain dcg1, hits give low values 1.02 | locus YJL092W, strain hpr5, hits give low values 0.999 | locus YJL095W, strain BCK1 (second series), hits give low values 0.99 | locus YJL095W, strain BCK1, hits give low values 1.02 | locus YJL115W, strain asf1, hits give low values 0.991 | locus YJL129C, strain trk1, hits give low values 0.968 | locus YJL134W, strain LCB3, hits give low values 1.01 | locus YJL154C, strain vps35, hits give low values 0.981 | locus YJL164C, strain tpk1, hits give low values 1.02 | locus YJL166W, strain qcr8, hits give low values 0.96 | locus YJL168C, strain set2, hits give low values 1.02 | locus YJL187C, strain SWE1 (second series), hits give low values 1.02 | locus YJL187C, strain SWE1, hits give low values 0.982
